Source: PubChem (NMMLSC)
Shown are actives, neighbours in structure and some others; about 1.2% of the full set was active somewhere.
AGP1 TOR yeast: yeast TOR pathway AGP1-GFP modulation | GFP response vs DMSO, % at 10 µM | 0.02% of 320,000 active | S. cerevisiae AGP1-GFP multiplex flow cytometry, 3 h; GFP as percent of DMSO wells;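 active = GFP response relative to DMSO above a set limit, near screen average plus 3 SD, cut at about 150% in these data; inconclusive = fewer than 70 cells counted for the yeast strain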;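 note: median GFP channel fluorescence of the gated AGP1 strain per well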
MEP2 TOR yeast: yeast TOR pathway MEP2-GFP modulation | AID 2016 | GFP response vs DMSO, % at 10 µM | S. cerevisiae MEP2-GFP strain, flow cytometry GFP, 3 h; 100% = DMSO control level | 0.51% of 330,000 active;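 active = GFP response versus DMSO above a set limit, roughly screen mean plus 3 SD, cut at about 180% in these data; inconclusive = fewer than 70 cells counted for a yeast strain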;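 note: median GFP fluorescence of the barcode-gated MEP2-GFP cells per well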
LAP4 TOR yeast: yeast TOR pathway LAP4-GFP modulation | S. cerevisiae LAP4-GFP multiplex, flow cytometry GFP, 3 h; median GFP as percent of DMSO wells | GFP response vs DMSO, % at 10 µM | 0.34% of 320,000 active;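 active = GFP response vs DMSO above a set limit, about the screen mean plus 3 SD, cut at about 150% in these data; inconclusive = under 70 cell events counted for the yeast strain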
RPL19A-GFP yeast: modulators of TOR pathway RPL19A-GFP in S. cerevisiae | S. cerevisiae RPL19A-GFP strain, flow cytometry, 3 h; stronger effect = lower value | percent response vs DMSO, % at 10 µM | 0.3% of 330,000 active | AID 2025;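 active = percent response vs DMSO below 50%; inconclusive = fewer than 70 events counted for the yeast strain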;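 note: median channel GFP fluorescence of the barcoded RPL19A-GFP strain; ratio of sample median GFP to plate DMSO average so 100% = DMSO; lower means less RPL19A-GFP as with rapamycin TOR inhibition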
DSG3 Ab inh: inhibitors of pemphigus antibody binding to human desmoglein-3; P32926; DSG3-coupled beads, scFv-anti-DSG3-GFP binding, flow cytometry; stronger effect = lower value; binding (percent of control), % at 10 µM; 0.48% of 310,000 active; AID 588358;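 active = binding more than 3 SD below its plate's average and above zero; inconclusive = below that plate limit but binding exactly zero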;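 note: hits lower antibody fragment binding to DSG3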
Target sequence (P32926 whole entry, looked up, the tested form may be a part): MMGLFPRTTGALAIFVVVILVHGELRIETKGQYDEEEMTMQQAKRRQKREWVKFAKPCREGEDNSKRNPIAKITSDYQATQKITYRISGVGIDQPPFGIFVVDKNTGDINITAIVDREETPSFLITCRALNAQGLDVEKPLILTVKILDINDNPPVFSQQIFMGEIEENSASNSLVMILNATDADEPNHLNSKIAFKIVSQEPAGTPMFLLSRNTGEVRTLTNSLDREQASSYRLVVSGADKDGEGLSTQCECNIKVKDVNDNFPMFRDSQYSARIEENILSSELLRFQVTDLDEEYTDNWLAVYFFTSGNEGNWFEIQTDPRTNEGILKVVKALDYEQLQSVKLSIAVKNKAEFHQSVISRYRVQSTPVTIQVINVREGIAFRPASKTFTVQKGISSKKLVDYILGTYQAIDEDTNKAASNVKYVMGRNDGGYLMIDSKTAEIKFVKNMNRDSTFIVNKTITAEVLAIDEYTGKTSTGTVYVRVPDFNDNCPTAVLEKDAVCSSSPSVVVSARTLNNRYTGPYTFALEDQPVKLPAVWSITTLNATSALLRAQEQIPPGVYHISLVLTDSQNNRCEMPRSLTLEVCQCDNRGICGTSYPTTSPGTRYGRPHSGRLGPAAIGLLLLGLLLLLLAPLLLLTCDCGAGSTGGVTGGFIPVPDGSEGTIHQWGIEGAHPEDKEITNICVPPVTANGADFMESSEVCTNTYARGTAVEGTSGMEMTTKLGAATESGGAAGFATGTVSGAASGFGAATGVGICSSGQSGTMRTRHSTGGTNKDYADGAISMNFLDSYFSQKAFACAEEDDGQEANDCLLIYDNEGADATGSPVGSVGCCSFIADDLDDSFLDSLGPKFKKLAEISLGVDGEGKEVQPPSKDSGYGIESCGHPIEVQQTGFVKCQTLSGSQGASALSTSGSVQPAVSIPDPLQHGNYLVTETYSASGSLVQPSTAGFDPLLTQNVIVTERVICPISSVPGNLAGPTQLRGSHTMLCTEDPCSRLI
CIT2 TOR yeast: yeast TOR pathway CIT2-GFP modulation; S. cerevisiae CIT2-GFP strain, flow cytometry, 3 h; 100 means same as DMSO wells; GFP response vs DMSO, % at 10 µM; 0.065% of 320,000 active;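 active = GFP response relative to DMSO above a set limit, near the screen mean plus 3 SD, cut at about 150% in these data; inconclusive = Fewer than 70 cells measured for a yeast strain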;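 note: ratio of well median GFP fluorescence to mean of DMSO wells on the plate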
LAP4-GFP pick2: yeast LAP4-GFP modulation, second cherry pick. shares compounds with LAP4 TOR yeast. S. cerevisiae LAP4-GFP strain, flow cytometry GFP, 3 h. GFP response vs DMSO, % at 10 µM. AID 2621. 20% of 590 active;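 active = GFP signal as percent of the solvent control above about 150%, meaning raised reporter expression, limit read from the data; inconclusive = fewer than 70 cells counted in the well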;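 note: ratio of well median GFP fluorescence to plate DMSO mean so 100% = DMSO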
MEP2 cherry2: yeast MEP2-GFP modulation, second cherry pick; S. cerevisiae MEP2-GFP strain, flow cytometry GFP, 3 h; 10% of 590 active; shares compounds with LAP4 TOR yeast; GFP response vs DMSO, % at 10 µM;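 active = GFP signal above 150% of the solvent control wells, that is a rise of more than half; inconclusive = fewer than 70 yeast cells counted in the well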;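 note: median channel GFP fluorescence of all gated yeast cells per well; ratio of median GFP to plate DMSO average so 100% = DMSO level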
RPL19A GFP CP2: reconfirmed modulator of RPL19A-GFP TOR reporter in yeast. S. cerevisiae RPL19A-GFP strain, flow cytometry GFP, 3 h; stronger effect = lower value; 100% means same as DMSO wells. shares compounds with LAP4 TOR yeast. 3% of 590 active. GFP response vs DMSO, % at 10 µM;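 active = under 65% GFP response relative to DMSO; inconclusive = yeast strain with under 70 measured events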;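 note: median GFP channel fluorescence per well over the all cells gate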
CIT2 GFP CP2: second confirmation of modulators of TOR reporter CIT2-GFP in yeast. S. cerevisiae CIT2-GFP strain, flow cytometry GFP, 3 h; DMSO control wells read 100%. shares compounds with LAP4 TOR yeast. AID 2624. 8% of 590 active. GFP response vs DMSO, % at 10 µM;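 active = GFP response vs DMSO above about 150%, limit read from the data; inconclusive = fewer than 70 events counted for a yeast strain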;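 note: median green fluorescence per well over all gated yeast cells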
AGP1-GFP pick2: reconfirmed modulator of AGP1-GFP TOR reporter in yeast; 590 tested, under 10 active; S. cerevisiae AGP1-GFP strain, flow cytometry GFP, 3 h; AID 2643; shares compounds with LAP4 TOR yeast; percent response vs DMSO, % at 10 µM;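 active = over 150 percent of DMSO response; inconclusive = yeast strain measured with under 70 events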;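 note: median GFP channel fluorescence over all cells without mother daughter split; sample median GFP divided by mean DMSO control so 100% equals DMSO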
s288c autofluor: counter-screen for compound autofluorescence in yeast s288c cells | shares compounds with LAP4 TOR yeast | 610 tested, under 10 active | S. cerevisiae s288c, 520 nm autofluorescence, flow cytometry, 3 h; stronger effect = higher value; zero means same as solvent-only cells | fluorescence change (kMESF span) at 33 µM;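 active = fluorescence span over the dose series, or activity score, above about 33, limit read from the data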
Yeast autofl DR: counter-screen for autofluorescence of TOR hits in yeast s288c | 110 tested, under 10 active | shares compounds with LAP4 TOR yeast | S. cerevisiae s288c parental, compound autofluorescence, flow cytometry, 3 h | fluorescence change (span) at 33 µM;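 active = fluorescence change span, or the activity score built from it, above 25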
TORC1 bypass gr: compounds blocking wildtype yeast growth but not TORC1 bypass cells | S. cerevisiae BY4741 spot growth rating, 48-72 h; stronger effect = lower value | shares compounds with LAP4 TOR yeast | 120 tested, under 10 active | growth rating (0-3) at 30 µM | AID 504456;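 active = growth rating at most 1 for wild type yeast while the TORC1 bypass strain still grows fully, rated 3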
Starred values were filed as active, the others as inactive; ? = inconclusive; nt = no result shown; [ ] = dose if it differs, or a comment.

SMILES	AGP1 TOR yeast	MEP2 TOR yeast	LAP4 TOR yeast	RPL19A-GFP yeast	DSG3 Ab inh	CIT2 TOR yeast	LAP4-GFP pick2	MEP2 cherry2	RPL19A GFP CP2	CIT2 GFP CP2	AGP1-GFP pick2	s288c autofluor	others
O=c1c2cc(Cl)ccc2nc(-c2ccc([N+](=O)[O-])cc2)n1O	79	96	134	64	97	76	158*	153*	46*	145	75	0.3
COc1ccc2c(c1)CC[C@@H]1[C@@H]2CC[C@]2(C)[C@@H](C(=O)O)C[C@@H]12	78	94	167*	93	102	64	116	110	90	88	88	nt
O=C1c2ccccc2CCC12OC2c1ccncc1 (configuration not stated)	nt	nt	nt	nt	111	nt	nt	nt	nt	nt	nt	nt
O/C=c1\ccc2cccc3nc(C(F)(F)F)nc1c23	104	233*	173*	115	115	242*	nt	nt	nt	nt	nt	8.4
O=C1NC(=Nc2ccccc2Cl)S/C1=C\c1cccc([N+](=O)[O-])c1O	80	102	80	97	117	102	nt	nt	nt	nt	nt	nt
C[C@H]1COC(=O)[C@H](CC(=O)OC(C)(C)C)C/C=C\C[C@H](CC(=O)N(CCO)Cc2ccccc2)C(=O)N1	109	102	113	108	98	104	nt	nt	nt	nt	nt	nt
CNc1nc(N)cc(Nc2cccc(Cl)c2)n1	nt	nt	nt	nt	nt	nt	nt	nt	nt	nt	nt	nt	TORC1 bypass gr=3
CCOC(=O)Cn1c2c(c(=N)c3c1CCC3)CCC2	103	100	98	98	104	102	nt	nt	nt	nt	nt	nt
Cc1cc(C)c2c(c1)/C(=C/C(=O)c1ccc(Br)s1)C(=O)N2	113	110	106	109	98	110	nt	nt	nt	nt	nt	-0.1
COc1cc(/C=C/c2ccc3c(Br)cc(Br)c(O)c3n2)ccc1O	84	109	164*	94	102	88	nt	nt	nt	nt	nt	3.6
COC(=O)CC1COc2ccccc2N1S(=O)(=O)c1ccc(Br)cc1 (configuration not stated)	102	107	90	108	104	111	nt	nt	nt	nt	nt	nt
CC(C)(C)C(=O)NC(=S)NNC(=O)c1ccc(-c2ccccc2)cc1	88	126	246*	89	100	94	nt	nt	nt	nt	nt	1.4	Yeast autofl DR=0.73;TORC1 bypass gr=3
